Laboratory results as given in PubChem BioAssay (EPA / NIEHS).
The source made the active and inactive calls. The calls were made as follows: active = hit-call score of the fitted dose curve at least 0.9, where 1 is the maximum; inactive = score below 0.9.

read-out: Interleukin 6 (IL6), IL6 (gene 3569); test: LTEA_HepaRG_IL6: Life Technologies and Expression Analysis (LTEA) Assay for Interleukin 6 (IL6) using HepaRG (AID 2283509); settings: mRNA level, 48 h; actives raise or lower the signal
Outline: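 Changes in IL6 mRNA, up or down relative to 0.5% DMSO controls, were derived from concentration-response curves in human HepaRG cells treated for 48 h at up to 100 uM, with ACTB, GAPDH and POLR2A as normalizers.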

| Structure (SMILES) | AC50 | outcome |
| --- | --- | --- |
| C#C[C@]1(O)CC[C@H]2[C@@H]3CCC4=CC(=O)CC[C@@H]4[C@H]3CC[C@@]21CC | 0.0379 µM (active) | – |
| O=C(O)c1ccccc1 | – | inactive |
| COC(=O)c1ccccc1C(=O)O | – | inactive |
| CC(C)(C)[C@@H](O)[C@@H](Cc1ccc(Cl)cc1)n1cncn1 | – | inactive |
| c1ccc2[nH]c(-c3cscn3)nc2c1 | – | inactive |
| N[C@@H](Cc1cc(I)c(Oc2ccc(O)c(I)c2)c(I)c1)C(=O)O | – | inactive |
| CCOC(=O)c1ccc(O)cc1 | – | inactive |
| O=C(Nc1ccc([N+](=O)[O-])cc1Cl)c1cc(Cl)ccc1O | 3.29 µM (active) | – |
| COC(=O)c1ccc(I)cc1S(=O)(=O)NC(=O)Nc1nc(C)nc(OC)n1 | – | inactive |
| CCCN(CCC)C(=O)SCC | – | inactive |
| CCCCC(CC)COC(=O)c1ccccc1C(=O)O (stereo not given) | – | inactive |
| C[C@]12C[C@H](O)[C@H]3[C@@H](CCC4=CC(=O)CC[C@@]43C)[C@@H]1CC[C@@H]2C(=O)CO | – | inactive |
| S=C([S-])NCCNC(=S)[S-].[Mn+2] | 5.31 µM (active) | – |
| O=C(O)C1(C(=O)Nc2ccc(Cl)cc2Cl)CC1 | – | inactive |
| C=CCOC(Cn1ccnc1)c1ccc(Cl)cc1Cl (stereo not given) | 73.7 µM (active) | – |
| CCCOC(=O)NCCCN(C)C | – | inactive |
| COCCO | – | inactive |
| C#CCOC(=O)[C@@H](C)Oc1ccc(Oc2ncc(Cl)cc2F)cc1 | – | inactive |
| CC(=O)[C@H]1CC[C@H]2[C@@H]3CCC4=CC(=O)CC[C@]4(C)[C@H]3CC[C@]12C | 83.5 µM (active) | – |
| CCN(CC)C(=O)c1cccc(C)c1 | – | inactive |
| COc1c(Cl)ccc(Cl)c1C(=O)O | – | inactive |
| CCCCCOC(=O)COc1cc(N2C(=O)C3=C(CCCC3)C2=O)c(F)cc1Cl | – | inactive |
| CCC(C)OC(=O)N1CCCCC1CCO (stereo not given) | – | inactive |
| CCCCOCCOCCOCc1cc2c(cc1CCC)OCO2 | – | inactive |
| CCOC(=O)COc1cc(-n2ncc(C(F)(F)F)c(C)c2=O)c(F)cc1Cl | – | inactive |
| CCCN(CCC)c1c([N+](=O)[O-])cc(C(F)(F)F)c(N)c1[N+](=O)[O-] | – | inactive |
| CC1(C)C(C=C(Cl)Cl)C1C(=O)OCc1cccc(Oc2ccccc2)c1 (stereo not given) | – | inactive |

read-out: Interleukin 6 Receptor (IL6R), IL6R (gene 3570); test: LTEA_HepaRG_IL6R: Life Technologies and Expression Analysis (LTEA) Assay for Interleukin 6 Receptor (IL6R) using HepaRG (AID 2283510); settings: mRNA level, 48 h; actives raise or lower the signal;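 as to AC50: differentiated human HepaRG liver cells in serum-free induction medium; TaqMan qRT-PCR signal normalized to ACTB GAPDH and POLR2A housekeeping genes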
Outline: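 Cells were thawed, plated and cultured 48 h, then medium was changed to serum-free induction medium. Chemicals were added in duplicate (100 uM top, half-log steps, 0.5% DMSO) for 48 h. Lysates were analyzed by qRT-PCR for IL6R expression.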

| Structure (SMILES) | outcome | AC50 |
| --- | --- | --- |
| C#C[C@]1(O)CC[C@H]2[C@@H]3CCC4=CC(=O)CC[C@@H]4[C@H]3CC[C@@]21CC | inactive | – |
| O=C(O)c1ccccc1 | inactive | – |
| COC(=O)c1ccccc1C(=O)O | inactive | – |
| CC(C)(C)[C@@H](O)[C@@H](Cc1ccc(Cl)cc1)n1cncn1 | inactive | – |
| c1ccc2[nH]c(-c3cscn3)nc2c1 | inactive | – |
| N[C@@H](Cc1cc(I)c(Oc2ccc(O)c(I)c2)c(I)c1)C(=O)O | – | 40 µM (active) |
| CCOC(=O)c1ccc(O)cc1 | inactive | – |
| O=C(Nc1ccc([N+](=O)[O-])cc1Cl)c1cc(Cl)ccc1O | – | 2.13 µM (active) |
| COC(=O)c1ccc(I)cc1S(=O)(=O)NC(=O)Nc1nc(C)nc(OC)n1 | inactive | – |
| CCCN(CCC)C(=O)SCC | inactive | – |
| CCCCC(CC)COC(=O)c1ccccc1C(=O)O (stereo not given) | inactive | – |
| C[C@]12C[C@H](O)[C@H]3[C@@H](CCC4=CC(=O)CC[C@@]43C)[C@@H]1CC[C@@H]2C(=O)CO | inactive | – |
| S=C([S-])NCCNC(=S)[S-].[Mn+2] | – | 3.93 µM (active) |
| O=C(O)C1(C(=O)Nc2ccc(Cl)cc2Cl)CC1 | inactive | – |
| C=CCOC(Cn1ccnc1)c1ccc(Cl)cc1Cl (stereo not given) | – | 12.7 µM (active) |
| CCCOC(=O)NCCCN(C)C | inactive | – |
| COCCO | inactive | – |
| C#CCOC(=O)[C@@H](C)Oc1ccc(Oc2ncc(Cl)cc2F)cc1 | inactive | – |
| CC(=O)[C@H]1CC[C@H]2[C@@H]3CCC4=CC(=O)CC[C@]4(C)[C@H]3CC[C@]12C | – | 50 µM (active) |
| CCN(CC)C(=O)c1cccc(C)c1 | inactive | – |
| COc1c(Cl)ccc(Cl)c1C(=O)O | inactive | – |
| CCCCCOC(=O)COc1cc(N2C(=O)C3=C(CCCC3)C2=O)c(F)cc1Cl | inactive | – |
| CCC(C)OC(=O)N1CCCCC1CCO (stereo not given) | inactive | – |
| CCCCOCCOCCOCc1cc2c(cc1CCC)OCO2 | inactive | – |
| CCOC(=O)COc1cc(-n2ncc(C(F)(F)F)c(C)c2=O)c(F)cc1Cl | inactive | – |
| CCCN(CCC)c1c([N+](=O)[O-])cc(C(F)(F)F)c(N)c1[N+](=O)[O-] | inactive | – |
| CC1(C)C(C=C(Cl)Cl)C1C(=O)OCc1cccc(Oc2ccccc2)c1 (stereo not given) | inactive | – |

read-out: Potassium channel subfamily K member 1 (KCNK1), KCNK1 (gene 3775); test: LTEA_HepaRG_KCNK1: Life Technologies and Expression Analysis (LTEA) Assay for Potassium channel subfamily K member 1 (KCNK1) using HepaRG (AID 2283511); settings: mRNA level, 48 h; actives raise or lower the signal
Outline: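 Human HepaRG cultures receive test chemicals for 48 h in 0.5% DMSO, top concentration 100 uM with half-log dilutions. Induction or suppression of KCNK1 mRNA relative to DMSO is derived by bidirectional fitting of qRT-PCR data.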

| Structure (SMILES) | outcome | AC50 |
| --- | --- | --- |
| O=C(O)c1ccccc1 | inactive | – |
| COC(=O)c1ccccc1C(=O)O | inactive | – |
| CC(C)(C)[C@@H](O)[C@@H](Cc1ccc(Cl)cc1)n1cncn1 | inactive | – |
| c1ccc2[nH]c(-c3cscn3)nc2c1 | inactive | – |
| N[C@@H](Cc1cc(I)c(Oc2ccc(O)c(I)c2)c(I)c1)C(=O)O | inactive | – |
| CCOC(=O)c1ccc(O)cc1 | inactive | – |
| O=C(Nc1ccc([N+](=O)[O-])cc1Cl)c1cc(Cl)ccc1O | – | 4.02 µM (active) |
| COC(=O)c1ccc(I)cc1S(=O)(=O)NC(=O)Nc1nc(C)nc(OC)n1 | inactive | – |
| CCCN(CCC)C(=O)SCC | inactive | – |
| CCCCC(CC)COC(=O)c1ccccc1C(=O)O (stereo not given) | inactive | – |
| C[C@]12C[C@H](O)[C@H]3[C@@H](CCC4=CC(=O)CC[C@@]43C)[C@@H]1CC[C@@H]2C(=O)CO | inactive | – |
| S=C([S-])NCCNC(=S)[S-].[Mn+2] | inactive | – |
| O=C(O)C1(C(=O)Nc2ccc(Cl)cc2Cl)CC1 | inactive | – |
| C=CCOC(Cn1ccnc1)c1ccc(Cl)cc1Cl (stereo not given) | – | 50 µM (active) |
| CCCOC(=O)NCCCN(C)C | inactive | – |
| COCCO | inactive | – |
| C#CCOC(=O)[C@@H](C)Oc1ccc(Oc2ncc(Cl)cc2F)cc1 | inactive | – |
| CC(=O)[C@H]1CC[C@H]2[C@@H]3CCC4=CC(=O)CC[C@]4(C)[C@H]3CC[C@]12C | – | 56.6 µM (active) |
| CCN(CC)C(=O)c1cccc(C)c1 | inactive | – |
| COc1c(Cl)ccc(Cl)c1C(=O)O | inactive | – |
| CCCCCOC(=O)COc1cc(N2C(=O)C3=C(CCCC3)C2=O)c(F)cc1Cl | inactive | – |
| CCC(C)OC(=O)N1CCCCC1CCO (stereo not given) | inactive | – |
| CCCCOCCOCCOCc1cc2c(cc1CCC)OCO2 | inactive | – |
| CCOC(=O)COc1cc(-n2ncc(C(F)(F)F)c(C)c2=O)c(F)cc1Cl | inactive | – |
| CCCN(CCC)c1c([N+](=O)[O-])cc(C(F)(F)F)c(N)c1[N+](=O)[O-] | inactive | – |
| CC1(C)C(C=C(Cl)Cl)C1C(=O)OCc1cccc(Oc2ccccc2)c1 (stereo not given) | inactive | – |
